Inconclusive results are not listed. A number with no mark means an inactive call. Activity calls are given as the source filed them. Calls follow the shape of the dose curve; as a rule, active = well fitted inhibition curve with a large enough effect; inconclusive = small, poorly fitted or top-dose-only effect; inactive = flat fitted curve, though single readings scatter.

The subject of one assay is HEK293. In words: Cytotoxic Profiling of Annotated Libraries Using Quantitative High-Throughput Screening (AID 1296008). Also: potency is read from the fitted curve at half-maximal effect. As to max response: % is scaled to controls: 0 for no effect and ±100 for the full control effect. To be noted: Five cell lines viability, CellTiter-Glo ATP luminescence, 48-72 h; max response: stronger effect = lower value. Summed up: (§1)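 Cytotoxicity was measured as CellTiter-Glo ATP luminescence, read after 10 min at room temperature. Compound treatment of the cells lasted 48 or 72 hr at 37 degrees Celsius in a qHTS format.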

For assay [1], the system named is HaCat. The description is as above. To be noted: Five cell lines viability, CellTiter-Glo ATP luminescence, 48-72 h; max response: stronger effect = lower value. Summed up:
as §1
(In general: ATP-based viability assays read luminescence as a measure of living cells.)

The subject of another assay is KB-3-1. Described as above. To be noted: Five cell lines viability, CellTiter-Glo ATP luminescence, 48-72 h; max response: stronger effect = lower value. The gist of the method:
as §1

The next assay deals with NIH3T3. The assay is described as above. To be noted: Five cell lines viability, CellTiter-Glo ATP luminescence, 48-72 h; max response: stronger effect = lower value. Summed up:
as §1

A further assay has as its system HEK293T. In words: qHTS assay to identify novel small-molecules to repurpose for Merkel cell carcinoma treatment (AID 1296009). To be noted: MCC and control cell lines, CellTiter-Glo viability, 72 h; at 44.8 µM (top of the series) unless noted. Summed up: (§2)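 Cell viability measured by CellTiter-Glo following 72 hr compound treatment at 37 degree celsius, with NPC and MIPE libraries tested in 8- and 11-point concentration series.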
On the technique in general: qHTS replaces the single test concentration by a dilution series.

For assay [2], the system named is HACAT. The assay is described as above. To be noted: MCC and control cell lines, CellTiter-Glo viability, 72 h; series mostly up to 44.8 µM. The gist of the method: as §2
Also: nearly all actives have a fitted effect of over 60% in size.

For the molecule `COc1cc(O)c2c(c1)C1=C[C@H](O)[C@@H](O)C[C@]1(C)OC2=O`, the outcome in the assay on HEK293, with NIH3T3 and in the assay with HEK293T was inactive. Further, the max response in the assay on HaCat [1] was -2.92%; with KB-3-1, 9.7%.

On to `Oc1ccc2nc(CN3CCC(Cc4ccccc4F)CC3)[nH]c2c1`, for which the max response in the assay on HEK293 was -10.9%; in the assay on KB-3-1 it was -7.21%; in the assay on NIH3T3, -12%. Besides, in the assay on HaCat [1], the outcome was inactive. The Potency result with HACAT [2] was “inactive”.

As to `CC(C)c1ccc(CO)cc1O[C@@H]1O[C@H](CO)[C@@H](O)[C@H](O)[C@H]1O`, the call with HEK293, in the assay on KB-3-1, in the assay on NIH3T3 and with HEK293T was inactive. The max response with HaCat [1] is 1.11%.

`CC1(C)CCC[C@@]2(C)C1[C@H](OC(=O)/C=C/C=C/C(=O)O)C=C1COC(=O)[C@@]12O` (some centres undefined): the max response was -4.94% with HEK293 and 0.106% with KB-3-1. In addition, the molecule was called inactive in the assay with HaCat [1] and with NIH3T3. Moreover, the Potency entry in the assay on HACAT [2] is “inactive”.

For `COC(=O)C12C(=O)C(C)=C(O)C1(C)C(C)=CC1C3(CO)CCC(O)C(C)(C)C3CCC12C` (centres undefined), the max response is 1.96% with HEK293, -2.12% with KB-3-1 and -3.91% in the assay with NIH3T3. Besides, the molecule was called inactive in the assay on HaCat [1]. Moreover, the Potency result in the assay on HACAT [2] is “inactive”.

On to `COC(=O)C1=CO[C@@H](O[C@@H]2O[C@H](CO)[C@@H](O)[C@H](O)[C@H]2O)[C@@H]2C(COC(C)=O)=C[C@H](O)[C@H]12`, for which the max response in the assay on HEK293 is -2.65%. Moreover, the call in the assay on HaCat [1], in the assay on KB-3-1 and in the assay with NIH3T3 was inactive. For the same molecule, the Potency result in the assay with HACAT [2] is “inactive”.

For `COC(=O)CC(O)CC(O)/C=C/c1c(C)ccc2c1C(O)CC(C)C2` (centres undefined), the result in the assay on HEK293, in the assay on KB-3-1, in the assay with NIH3T3 and in the assay with HEK293T was inactive. The max response with HaCat [1] was -0.771%.

`C=C(C)C1CCC(C)C12CC(O)C1(C)OC1C2OC(=O)C(N)CCC(=O)O` (centres undefined): the max response was -1.87% in the assay on HEK293, 1.24% in the assay with KB-3-1 and 4.47% with NIH3T3. Besides, the molecule was called inactive in the assay on HaCat [1]. Further, the Potency entry in the assay on HACAT [2] was “inactive”.

`NC1(C(=O)NC(CCO)c2ccc(Cl)cc2)CCN(c2ncnc3[nH]ccc23)CC1` (centres undefined): the Potency in the assay with HEK293 was 1.03 µM (active). The max response in the assay on HaCat [1] is -41.5%; with KB-3-1 it was -13.8%. In the assay with NIH3T3, the molecule was called inactive.

With `CCCC(=O)O[C@@H]1[C@@H]2[C@@H](OC(C)=O)[C@]3(C)C(=O)[C@H]4[C@@H](OC(C)=O)C(C)(C)C[C@H]4[C@]3(C)C(=O)[C@@]2(OC(C)=O)C[C@@H]1C`, the max response with HEK293 was 3.97%; in the assay with KB-3-1 it was 8.81%. Also, the result in the assay with HaCat [1] and with NIH3T3 was inactive. For the same molecule, the Potency result with HACAT [2] is “inactive”.

For `C=CC1C(OC2OC(CO)C(O)C(O)C2O)OC=C(C(=O)OC)C1CC(=O)OCC1C(C)C(O)CC1C(CO)COC(=O)CC1C(C(=O)O)=COC(OC2OC(CO)C(O)C(O)C2O)/C1=C\C` (centres undefined), the values for the max response with HEK293 and in the assay with NIH3T3 were 0.0453% and -19.3%, respectively. The result with HaCat [1] and in the assay with KB-3-1 was inactive. In addition, the outcome in the assay on HACAT [2] was “inactive [at 9.27 µM]”.

Take `CC1=CC(=O)CC(C)(C)[C@H]1/C=C/C(CO)O[C@@H]1O[C@H](CO)[C@@H](O)[C@H](O)[C@H]1O` (some centres undefined): the values for the max response with HEK293 and in the assay on NIH3T3 were -4.12% and -2.41%, respectively. In addition, the result in the assay on HaCat [1] and in the assay on KB-3-1 was inactive. In addition, the Potency result in the assay on HACAT [2] is “inactive”.

For the molecule `COc1c2c(c(CO)c3c1C(=O)OC3)OC1(C)CCC3(O)C(C)(C)OC(=O)CCC3(C)C1C2` (centres undefined), the result with HEK293 and with KB-3-1 was inactive. Further, the max response in the assay on HaCat [1] was -24.1%; in the assay with NIH3T3, -8.25%. Further, the outcome with HEK293T is “inactive [at 17.4 µM]”.

Regarding `CC1(C)CCC(C)(C)c2cc(C3(c4ccc(C(=O)O)cc4)OCCO3)ccc21`, the max response in the assay with HEK293 is -82.5%; in the assay on KB-3-1, 9.31%; with NIH3T3, -24.2%. The molecule was classed as inactive in the assay with HaCat [1]. In the assay with HACAT [2], the Potency result was “inactive”.

Take `CC1=CC(=O)[C@]2(O[C@@H]3O[C@@H](C)[C@H](O)[C@@H](O)[C@H]3OC(=O)/C=C/c3ccccc3)C=CO[C@@H](O[C@@H]3O[C@H](CO)[C@@H](O)[C@H](O)[C@H]3O)[C@H]12`: the max response in the assay on HEK293 is -1.41%; in the assay on KB-3-1 it was 8.78%. Moreover, the outcome in the assay on HaCat [1] and with NIH3T3 was inactive. The Potency result in the assay with HACAT [2] is “inactive”.

In the case of `C[C@@H]1CCN(C(=O)N2CCCC2)C[C@@H]1N(C)c1ncnc2[nH]ccc12`, the figures for the max response in the assay on HEK293, in the assay on KB-3-1 and in the assay on NIH3T3 were -16.9%, 6.14% and -9.02%, respectively. The molecule was classed as inactive with HaCat [1]. Also, the Potency entry in the assay on HACAT [2] was “inactive”.

On to `COc1ccc([C@@]2(O)c3c(ccc(CC=C(C)C)c3O)NC(=O)[C@@H]2OC)cc1`, for which the molecule was classed as inactive with HEK293, with HaCat [1] and in the assay on HEK293T. In addition, the max response in the assay on KB-3-1 was 8.3%; in the assay on NIH3T3 it was 4.4%.

Turning to `O=C(/C=C/c1ccccc1)OC[C@]12O[C@H]1[C@@H](O)[C@@H]1C=CO[C@@H](O[C@@H]3O[C@H](CO)[C@@H](O)[C@H](O)[C@H]3O)[C@@H]12`, the result in the assay on HEK293, in the assay with HaCat [1], in the assay on KB-3-1 and with NIH3T3 was inactive. In the assay on HEK293T, the outcome was “inactive [at 17.4 µM]”.

The values are drawn from PubChem BioAssay (NCATS).
